# Test results as given in PubChem BioAssay AID1415 (NMMLSC, 2008).
# In all, about 220,000 compounds went through this assay and about 710 (0.32%) were called active. Only a selection was taken, and actives are over-represented in it overall. Unmarked numbers belong to inactive results. Cut-off read from the data, not from the text of the source: active = binding response below about 49% or above about 150%; inactive = in between.
# Molecular target: Guanine nucleotide-binding protein G(o) subunit alpha (Homo sapiens) (UniProt P09471)
# Test: RGS4-Galphao interaction inhibitors and enhancers – biochemical, multiplexed bead flow cytometry, primary screen (AID 1415);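 note: fluorescent Galphao activated with aluminum fluoride binding bead-coupled RGS4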
# Conditions: at 10 µM, actives lie on both sides
# Sequence of Guanine nucleotide-binding protein G(o) subunit alpha (Homo sapiens) (P09471 whole entry, looked up): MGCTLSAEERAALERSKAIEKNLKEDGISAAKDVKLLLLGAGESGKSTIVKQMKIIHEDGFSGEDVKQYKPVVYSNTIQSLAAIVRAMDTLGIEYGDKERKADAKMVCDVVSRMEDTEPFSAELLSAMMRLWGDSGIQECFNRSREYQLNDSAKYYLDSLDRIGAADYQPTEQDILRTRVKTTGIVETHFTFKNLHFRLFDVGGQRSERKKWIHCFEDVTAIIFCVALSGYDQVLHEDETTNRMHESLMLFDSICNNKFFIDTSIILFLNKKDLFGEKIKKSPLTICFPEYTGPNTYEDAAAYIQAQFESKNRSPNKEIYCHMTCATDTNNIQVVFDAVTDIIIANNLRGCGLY
row,SMILES,binding response (% of control)
1,COc1ccc(CCNC(=O)C2CC3Cn4c(nc5cc(C)c(C)cc54)C3N2C)cc1 (configuration not stated),103%
2,Cn1c(CC2Sc3ccccc3NC2=O)nnc1SCC(=O)c1ccc(Cl)cc1 (configuration not stated),88.2%
3,Cc1cccc(NC(=O)CSc2nnc(CCNC(=O)OC(C)(C)C)o2)c1C,93.8%
4,CC1CCN(C(=S)NC2CC3CCC2C3)CC1 (configuration not stated),107%
5,N#Cc1nc(Cc2ccccc2)oc1NCCc1ccccc1,103%
6,Clc1ccc(C2CC(c3cccs3)n3ncnc3N2)cc1Cl (configuration not stated),97.8%
7,CCCC1C(c2ccccc2)C(C#N)(C#N)C2(C#N)CC1(N)NC2=O (configuration not stated),162% [activator] (active)
8,COc1ccc(OC)c(-n2c(-c3ccn[nH]3)n[nH]c2=S)c1,96.7%
9,Cc1cnc(C(=O)OCC(=O)N2CCc3ccccc32)cn1,104%
10,CC(C)Oc1ccc(CC(=O)NNC(=S)Nc2ccc(Br)cc2)cc1,99.3%
11,CC(NC(=O)C1CCC(CNc2c(N3CCOCC3)c(=O)c2=O)CC1)c1ccccc1 (configuration not stated),99.8%
12,O=C(NCc1ccc(F)cc1)C1CCC(CNc2c(N3CCOCC3)c(=O)c2=O)CC1 (configuration not stated),11.6% (active)
13,COc1ccc(/C(O)=C2\C(=O)C(=O)N(Cc3ccco3)C2c2ccc(OC)cc2OC)cc1 (configuration not stated),99.5%
14,Cn1cc(C(=O)NCc2ccccc2F)cn1,101%
15,COc1ccc(C)cc1S(=O)(=O)N(CC(=O)Nc1cccc([N+](=O)[O-])c1)c1ccc(C)cc1,87.7%
16,COc1ccc(CC(=O)N/N=C(\C)c2ccccn2)cc1,91.7%
17,CCOC(=O)C1C(c2ccc(Cl)cc2)NC(=S)NC1(O)C(F)(F)F (configuration not stated),102%
18,Cc1ccc(S(=O)(=O)N(C)CC(=O)N2CCc3ccccc32)cc1,104%
19,O=C(Cc1c[nH]c2ccccc12)OCCOC(=O)Cc1c[nH]c2ccccc12,97.3%
20,CCN(CC)c1ccc(S(=O)(=O)N2CCOCC2)cc1NC(=O)CSc1cccc[n+]1[O-],91.7%
21,CN(c1ccccc1)c1ccc(/C=c2\s/c(=C(/C#N)C(=O)C(C)(C)C)n(Cc3ccco3)c2=O)cc1,566% [activator] (active)
22,CCCNC(=S)NC1CC2CCCC(C1)N2CC(C)C (configuration not stated),99.3%
23,Cc1ccccc1CC1(CO)CCCN(C(=O)c2cc(-c3ccccc3)no2)C1 (configuration not stated),110%

row,SMILES,binding response (% of control)
1,C/C=C\C=C\C(=O)N1CC2(CC(c3cccc(NC(=O)/C(C)=C\C)c3)=NO2)C[C@H]1C(N)=O (some centres not stated),103%
2,O=C(NNC1=C(C(=O)C(F)(F)F)CCC1)c1ccncc1,86.6%
3,Cc1ccc(NC(=S)N2CCN(c3ncccn3)CC2)cc1C,104%
4,Cc1ccc(S(=O)(=O)CC(=O)Nc2c(C)n(C)n(-c3ccccc3)c2=O)cc1,97.9%
5,CCC(C)NC(=O)CN(C1CCCCC1)S(C)(=O)=O (configuration not stated),99.8%
6,O=C(CNCc1cccs1)Nc1cc(S(=O)(=O)N2CCCC2)ccc1Cl,103%
7,Cc1ccc(S(=O)(=O)NCC(=O)OCC(=O)N2CCc3ccccc32)cc1,204% [activator] (active)
8,Nc1ccc(C(=O)OCC(=O)NC2CCS(=O)(=O)C2)cc1[N+](=O)[O-] (configuration not stated),-18.4% (active)
9,COc1cccc(C(=O)NNC(=O)c2ccccc2Br)c1,103%
10,Cc1ccc(N(CC(O)CN2CCCC2)S(=O)(=O)c2ccccc2)cc1 (configuration not stated),101%
11,COc1ccc(Cl)cc1C(=O)NNC(=S)NC(=O)/C=C/c1ccco1,104%
12,O=C(NC1CCc2ccccc21)C12CN(Cc3ccccc3)CC1C(c1cccc([N+](=O)[O-])c1)=NO2 (configuration not stated),99.7%
13,CC(=O)c1cc(-c2ccccc2)n(CC(=O)NC2CCCCC2)c1C,94.2%
14,COc1ccccc1-n1c(-c2cc(-c3ccco3)[nH]n2)n[nH]c1=S,7.03% (active)
15,Cc1ccccc1C1=NC(C(F)(F)F)(C(F)(F)F)c2c(n(-c3ccc(F)cc3)c(=O)[nH]c2=O)N1,104%
16,O=C(COC(=O)/C=C/c1ccc2c(c1)OCO2)NC1CCS(=O)(=O)C1 (configuration not stated),104%
17,NC1=NC[C@@H](Cc2ccc(O)cc2)N1CC1CCCCC1,87.1%
18,COC(=O)c1ccc(CN2CCN(CCCc3ccccc3)C(CCO)C2)cc1 (configuration not stated),91.5%
19,CCOc1cc(NC(=O)c2ccccn2)c(OCC)cc1NC(=O)c1ccc(OC)cc1,102%
20,CC(=O)NC1C(OCc2ccccc2)OC(COC(C)=O)C(OC(C)=O)C1OC(C)=O (configuration not stated),101%
21,CCN(C(=O)COC(=O)c1cc(S(=O)(=O)N2CCc3ccccc32)ccc1OC)C1CCS(=O)(=O)C1 (configuration not stated),104%
22,O=C(CSc1nnc(-c2cccs2)n1Cc1ccccc1)N1CCc2ccccc2C1,99.4%
23,O=C(CCc1ccccc1)NNC(=O)c1ccc(Br)cc1,109%

row,SMILES,binding response (% of control)
1,Cc1c(C(=O)Nc2ccccc2Cl)oc2ccc(S(=O)(=O)N3CCC4(CC3)OCCO4)cc12,106%
2,Cc1cc(C)n(-c2ccc3nncn3n2)n1,97.6%
3,CC(C(=O)O)n1cnc2sc3c(c2c1=O)CCCC3 (configuration not stated),94.7%
4,Cc1ccc(NC(=O)Nc2cccc(C(F)(F)F)c2)nc1,99.7%
5,CC(C)=CCC/C(C)=C/C(=O)O,92.6%
6,COc1cc(NS(=O)(=O)c2ccc(NC(=O)c3ccc(S(=O)(=O)N4CCCCC4)cc3)cc2)ncn1,107%
7,COc1ccc(/C=C/C(=O)Nc2ccc(C34CC5CC(CC(O)(C5)C3)C4)cc2)cc1OC,102%
8,Cc1ccc(OCC(=O)Nc2nnc(-c3ccco3)s2)cc1,102%
9,Cc1nc2cc(NC(=O)NC3CC3)ccc2n1C,103%
10,COCCCn1c(-c2cccs2)nc2nc3ccccc3nc21,103%
11,NC(=O)[C@H]1CC2(CC(c3cccc(NC(=O)[C@H]4CCC(=O)N4)c3)=NO2)CN1C(=O)c1ccccc1C(=O)c1ccccc1 (some centres not stated),101%
12,Oc1ccc2ccccc2c1N=Nc1nccs1,99.9%
13,COc1ccc(NC(=O)Cn2c(=O)n(Cc3ccco3)c(=O)c3ccccc32)cc1,101%
14,COc1ccccc1NC(=O)CCCc1c[nH]c2ccccc12,440% [activator] (active)
15,COc1ccc(CNC(=O)C2CCC(CNc3c(N4CCOCC4)c(=O)c3=O)CC2)cc1 (configuration not stated),106%
16,COc1ccc(OC)c(/C=N/NC(=O)CSc2nnc(C)n2-c2ccccc2)c1,96.1%
17,CCOc1ccc(-c2ccc(SCC(=O)N3CCOCC3)nn2)cc1,104%
18,COc1ccccc1C(=O)n1nc(-c2ccccc2)nc1N,98.8%
19,NC(=O)CSc1c[nH]c2ccccc12,30% (active)
20,Cc1ccc(C(=O)Cc2nnc(C)s2)cc1,100%
21,O=C(CN1CCCCC1)N1c2ccccc2Sc2ccc(C(F)(F)F)cc21,21.1% (active)
22,COc1ccc(Cl)cc1C(=O)NNC(=O)c1nc2nc(C)cc(C)n2n1,103%
23,FC(F)Oc1ccccc1C1CC(c2ccc(Br)s2)Nc2ncnn21 (configuration not stated),187% [activator] (active)

row,SMILES,binding response (% of control)
1,C=CCc1cccc2cc(C(=O)NC3CCCC3)c(=O)oc12,97.8%
2,CCCCCCCCCOC1OC(CO)C(O)C(O)C1NC(C)=O (configuration not stated),98.8%
3,COc1ccc(CC(=O)n2nc(-c3cccnc3)nc2N)cc1,96.8%
4,Cn1ccc(NC(=O)Nc2ccc(Cl)cc2)n1,101%
5,COc1ccc(C(=O)COC(=O)c2ccc3ccccc3n2)cc1,36.8% (active)
6,CCCCC1=CC2=CC(=O)C(C)(OC(=O)CC)C(=O)C2=CN1CCCOC(C)C (configuration not stated),96%
7,C=CCn1c(Cn2nnc3ccccc32)nnc1SCC(=O)N/N=C/c1cc(Br)cc(OC)c1O,-38.5% (active)
8,C#CCOCCOCCOCCNc1nc(N2CCN(C(=O)[C@H](CCC(=O)O)n3cc(C(N)CO)nn3)CC2)nc(N2CCN(C(=O)[C@H](CCCCN)n3cc(C(N)[C@H](C)CC)nn3)CC2)n1 (some centres not stated),102%
9,C=CCC1(CC=C)CCCN1C(=O)CC1C(=O)NCCN1Cc1ccccc1OC (configuration not stated),102%
10,CC(C)=CCc1c(O)c(CC=C(C)C)c2occ(-c3ccc(O)cc3)c(=O)c2c1O,96.8%
11,COC(=O)CCCC1=CC2=CC(=O)C(C)(OC(=O)c3cccs3)C(=O)C2=CN1c1cccc(C#N)c1 (configuration not stated),96%
12,Cc1cc(C)n(CC(O)CN(c2ccccc2)S(=O)(=O)c2ccc3ccccc3c2)n1 (configuration not stated),13.8% (active)
13,O=C(Nc1ccc(F)cc1)C1CCN(C(=O)c2ccc([N+](=O)[O-])cc2)CC1,99.8%
14,CCOc1ccc(-c2c(C)n([O-])c3c([n+]2=O)CCCC3)cc1,102%
15,CC(=O)Nc1ccc(/C=N/NC(=O)c2cccs2)cc1,99.4%
16,Cc1nc(N)[nH]c(=O)c1Oc1cccc(C(F)(F)F)c1,99.6%
17,Cc1cc(C)cc(N(CC(=O)Nc2c(C)n(C)n(-c3ccccc3)c2=O)S(C)(=O)=O)c1,-43.6% (active)
18,C=CCn1c(=NC(=O)c2cccs2)sc2cc(NC(C)=O)ccc21,154% [activator] (active)
19,C#CCOCCOCCOCCNc1nc(N2CCN(C(=O)[C@H](CCC(=O)O)n3cc(C(N)CO)nn3)CC2)nc(N2CCN(C(=O)[C@H](CCCCN)n3cc(C(N)CC(C)C)nn3)CC2)n1 (some centres not stated),104%
20,CCC(C)NC(=O)Cn1nc(C(F)(F)F)c2c1CCC2 (configuration not stated),101%
21,Cc1ccc(NC(=O)CNCc2ccccn2)cc1S(=O)(=O)N(C)C,97.3%
22,CCOc1ccccc1NC(=O)c1cc(S(=O)(=O)N2CCC3(CC2)OCCO3)ccc1F,-0.18% (active)
23,CCOC(=O)c1ccc(NC(=O)c2nc[nH]c2C(=O)N[C@@H](CCCCNC(=O)OC(C)(C)C)C(=O)OC(C)(C)C)cc1,96.7%
